# Screening data from PubChem.
# A selection: hits, their analogues and other compounds. The true share with any hit is near 0.38%.
# Cdc42 wt GTP: human Cdc42 wildtype GTP binding change, either direction | P60953 | GST-Cdc42 beads, Bodipy-GTP binding, flow cytometry; actives lie on both sides | percent activity (GTP binding), % at 10 µM | 0.2% of 190,000 active | AID 761;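 active = percent activity GTP binding at least 20 points away from the 100% baseline, either down as inhibitor or up as activator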;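 also: median bead fluorescence of bound Bodipy-FL-GTP at 100 nM; 0% = excess unlabeled GTP control and 100% = no compound control; below 100% means less GTP binding so inhibitor and above means activator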
# Target sequence (P60953 whole entry, looked up): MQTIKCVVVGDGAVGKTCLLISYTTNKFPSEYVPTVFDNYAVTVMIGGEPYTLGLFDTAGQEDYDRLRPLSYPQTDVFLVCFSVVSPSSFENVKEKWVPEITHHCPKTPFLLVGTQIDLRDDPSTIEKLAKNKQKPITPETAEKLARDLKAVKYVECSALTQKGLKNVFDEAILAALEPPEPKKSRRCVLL
# Rab2A wt mod: changes GTP binding to wildtype dog Rab2A, up or down. P61105. GST-Rab2 wt beads, Bodipy-GTP binding, flow cytometry. GTP binding activity, % at 10 µM. 0.19% of 190,000 active. AID 760;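 active = GTP binding activity at least 20 points away from 100%, either lowered or raised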;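 also: 0% = beads with excess unlabeled GTP and 100% = no-compound control corrected for plate trend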
# Rac1 act GTP bind: human Rac1 activated mutant GTP binding change. P63000. GST-Rac1 activated beads, fluorescent GTP binding, flow cytometry; actives lie on both sides; 100% means binding = to untreated wells. percent activity (GTP binding), % at 10 µM. 0.11% of 190,000 active. AID 764;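 active = GTP binding at least 20 percentage points away from the 100% baseline, in either direction, so actives lie on both sides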
# Rab7 wt modul: dog Rab7 wildtype GTP binding, inhibitors and activators; GST-Rab7 beads, fluorescent GTP binding, flow cytometry; actives lie on both sides; untreated = 100%, excess cold GTP = 0%; GTP binding activity (percent of control), % at 10 µM; 0.055% of 190,000 active;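 active = fluorescent GTP binding to Rab7 beads changed by at least 20 points from the 100% baseline, either direction, mostly lower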;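 also: median green fluorescence of bound Bodipy-FL-GTP per Rab7 bead population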
# HRas wt GTP: modulators of GTP binding to human HRas wildtype; AID 759; GST-Ras wt beads, Bodipy-FL-GTP binding, flow cytometry; actives lie on both sides; GTP binding activity, % at 10 µM; P01112; 0.14% of 190,000 active;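 active = GTP binding activity at least 20% away from the 100% baseline, either lowered as inhibitor or raised as activator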;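 also: 0% = unlabeled GTP competition control and 100% = no-compound control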
# Target sequence (P01112 whole entry, looked up): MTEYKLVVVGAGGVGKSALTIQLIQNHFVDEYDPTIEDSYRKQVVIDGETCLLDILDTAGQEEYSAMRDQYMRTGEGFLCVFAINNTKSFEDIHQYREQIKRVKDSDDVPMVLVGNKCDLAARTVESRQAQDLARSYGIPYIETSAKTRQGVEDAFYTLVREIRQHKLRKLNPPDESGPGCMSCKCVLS
# Rac1 wt modul: alters GTP binding to wildtype human Rac1; GST-Rac1 beads, fluorescent GTP binding, flow cytometry; actives lie on both sides; 0 = cold GTP competed, 100 = untreated; 0.27% of 190,000 active; P63000; AID 757; GTP binding activity (% of control), % at 10 µM;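 active = GTP binding activity at least 20 points away from the 100% control level, either lower or higher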
# * hit, by the source's call; . = no result shown; [ ] = another dose, or the depositor's remark.
SMILES,Cdc42 wt GTP,Rab2A wt mod,Rac1 act GTP bind,Rab7 wt modul,HRas wt GTP,Rac1 wt modul
O=[N+]([O-])c1ccccc1/C=C/C=N/n1c(-c2ccco2)n[nH]c1=S,76*,82,75*,84,80,77*
O=C(Nc1cccc(O)c1)c1ccccc1,103,104,100,106,104,102
Cc1cc(C)n2ncc(C(=O)O)c2n1,78*,80,94,92,82,92
Cc1ccc(O)c(C(=O)c2cnn(C(=O)Cc3csc(C)n3)c2)c1,83,85,91,79*,77*,93
COc1cc2[nH]c(=S)nc(NCCc3ccc(C)cc3)c2cc1OC,45*,49*,65*,69*,54*,49*
Cc1nn(Cc2ccccc2)c(C)c1NC(=O)CSc1nc2c(c(C(F)(F)F)n1)CCc1ccccc1-2,84,83,88,92,85,75*
O=C(O)C1CSC(c2coc3ccccc3c2=O)N1 (centres undefined),96,92,97,101,97,97
COc1cc2c(cc1OC)-c1cc(NCc3ccccn3)nc(=O)n1CC2,79*,80,84,87,79*,83
COc1ccc(-c2cc(C#N)nc(N3CCNCC3)n2)cc1,131*[activator],127*[activator],131*[activator],113,125*[activator],131*[activator]
COc1cc2ncnc(NCc3cccs3)c2cc1OC,95,98,94,109,98,91
O=C(CCc1ccccn1)N1CCCC(CNS(=O)(=O)c2cccs2)C1 (centres undefined),61*,62*,53*,62*,60*,54*
OC(CNCCC1C=Nc2ccccc21)Cn1c2ccc(Cl)cc2c2cc(Cl)ccc21 (centres undefined),115,113,108,112,114,144*[activator]
Nc1nonc1C(=O)NCCN=Cc1cc(Cc2ccccc2)cc(Br)c1O,125*[activator],122*[activator],119,114,117,128*[activator]
C=CCNc1cc(N2CCCC2)ccc1[N+](=O)[O-],95,96,98,94,96,96
O=C(COC(=O)c1cccnc1Cl)NCc1ccco1,93,99,94,106,99,98
O=c1[nH]c2ccccc2c2nc3ccccn3c12,95,92,95,94,93,99
CCNC(=O)c1cc2c(=O)n3cccc(C)c3nc2n(CCc2ccccc2)c1=N,71*,72*,82,87,71*,81
CCOC(=O)/C(N=Nc1ccc2c(c1)OCO2)=C(\C)O,95,94,92,95,94,93
O=S(=O)(Nc1cccc(-c2cn3cccnc3n2)c1)c1ccccc1,86,74*,85,87,75*,70*
C/C=C/C=N/NC(=O)CN(c1ccc(Br)cc1)S(=O)(=O)c1ccccc1,96,98,95,103,99,101
Cc1ccc(-n2c(-c3cnccn3)n[nH]c2=S)c(Br)c1,79*,82,80,84,80,81
O=C(O)c1cccc(NC(=S)N/N=C/c2ccccc2OCc2ccc(Br)cc2)c1,89,93,94,98,97,94
CCOC(=O)c1cc2c(N)c(C(=O)c3ccc(Br)cc3)sc2[nH]c1=O,71*,71*,79*,90,74*,64*
COc1cc([N+](=O)[O-])cc(/C=N/N(CCC#N)C(C)=O)c1O,92,95,92,101,97,97
CN1/C(=C\C=C(/C#N)C(=O)Nc2ccc(Cl)cc2)C(C)(C)c2ccccc21,106,133*[activator],116,118,105,116
SMILES,Cdc42 wt GTP,Rab2A wt mod,Rac1 act GTP bind,Rab7 wt modul,HRas wt GTP,Rac1 wt modul
COc1cccc(NC(=O)NCCCN2CCN(c3ccc(F)cc3)CC2)c1,100,98,100,76*,98,99
COc1ccc(OC)c(C(C(=O)NCc2ccco2)N(C(=O)Cn2nnc3ccccc32)C2CC2)c1 (centres undefined),126*[activator],121*[activator],119,116,121*[activator],130*[activator]
CCn1c2ccccc2c2nc3ccccc3nc21,98,100,98,102,101,101
COc1ccc(C2CC(c3ccccc3)=NN2c2ccc(S(N)(=O)=O)cc2)cc1 (centres undefined),78*,97,94,104,99,98
CCc1nnc2c(N(C)C)nc3ccccc3n12,92,85,91,88,89,76*
O=C(COc1cc(Cl)ccc1Cl)Nc1nnc(CC(=O)N2CCOCC2)s1,71*,72*,86,86,70*,87
C=CCN1C(=O)C2C3CC(=O)C(c4ccccc43)C2C1=O (centres undefined),95,97,96,98,98,99
CCOC(=O)C1=NN(c2ccc(C)cc2)CC1C(=O)OC (centres undefined),118,97,97,95,96,123*[activator]
CCOc1ccc2nc(SCC(=O)N3c4ccccc4Sc4ccccc43)c(C#N)cc2c1,100,100,100,102,102,105
Cc1ccc(-c2ccc(/C=C(\C#N)C(=O)Nc3cc(C)nn3-c3ccccc3)o2)cc1,101,109,120*[activator],107,127*[activator],97
Cc1cc(N)nc2nc(C(F)(F)F)nn12,96,97,97,94,95,98
CCC(OC(=O)c1cc2sccc2n1C)C(=O)NCc1ccco1 (centres undefined),40*,36*,37*,22*,44*,37*
CC1(C)Cc2c(sc(NC(=S)NC(=O)c3ccccc3)c2C(=O)O)CO1,.,69*,63*,.,67*,70*
Nc1[nH]n2c(=O)c3c(nc2c1N=Nc1ccc(Cl)cc1)CCCC3,86,81,84,89,86,74*
Cc1ccc(NC(=O)C2=C(c3ccccc3)S(=O)(=O)CCS2(=O)=O)cc1,78*,84,82,94,86,83
c1ccc(-c2csc3ncnc(NCCCN4CCOCC4)c23)cc1,94,97,97,105,97,98
Cc1ccc(S(=O)(=O)c2cc3c(=O)n4ccccc4nc3n(Cc3ccco3)c2=N)cc1C,108,103,103,103,107,109
Cc1nc2ccc(Cl)cc2c(-c2ccccc2Cl)c1CC(=O)O,82,86,88,92,90,87
O=C(Nc1ccc(N2C(=O)CCC2=O)cc1Cl)c1cccs1,102,102,98,104,100,99
